# Experimental data taken from PubChem BioAssay (NCATS).
# Several values for one entry are separate records, joined by “and”; a condition that tells them apart may be missing. Equal values may be shown once. Results filed as inconclusive are left out. Activity calls are given as the source filed them. Calls follow the shape of the dose curve; as a rule, active = well fitted inhibition curve with a large enough effect; inconclusive = small, poorly fitted or top-dose-only effect; inactive = flat fitted curve, though single readings scatter.
# System: TAB165
# Test: qHTS profiling for inhibitors of Plasmodium falciparum proliferation (AID 504749);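 as to activity, negative = inhibition: 0% = DMSO vehicle and full inhibition = artemisinin control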
# Details: P. falciparum in erythrocytes, SYBR Green DNA, 72 h; series mostly up to 28.7 µM; activity, negative = inhibition: at the top concentration
# Method in brief: (§1)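 Three-day growth assay of blood-stage parasites in erythrocytes (0.3% parasitemia, 2.5% hematocrit) at 37 C, 5% CO2, quantified by SYBR Green DNA staining after overnight detergent lysis.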
# Also: nearly all actives have a fitted effect of over 60% in size.
# Potency is read from the fitted curve at half-maximal effect.
SMILES,"activity, negative = inhibition",Potency
C[C@](N)(Cc1ccc(O)cc1)C(=O)O,8.19% (inactive),–
CC(=O)c1ccc2c(c1)N(CCCN(C)C)c1ccccc1S2,-25.6% [at 12.8 µM] (inactive),–
CSc1ccc2c(c1)N(CCC1CCCCN1C)c1ccccc1S2 (stereo not given),–,12.6 µM (active)
CCCn1cnc2c1c(=O)n(CCCCC(C)=O)c(=O)n2C,-5.55% (inactive),–
CCN(CC)CCSC(=O)C(c1ccccc1)c1ccccc1,–,inactive
CCN(CC)CCNC(=O)c1c(C)[nH]c(/C=C2\C(=O)Nc3ccc(F)cc32)c1C,–,7.08 µM (active)
CC1=C(CC(=O)O)c2cc(F)ccc2/C1=C\c1ccc(S(C)=O)cc1 (stereo not given),-2.33% (inactive),–
CC(CN1c2ccccc2Sc2ccccc21)N(C)C (stereo not given),5.02% (inactive),–
COCCOC(=O)C1=C(C)NC(C)=C(C(=O)OC/C=C/c2ccccc2)C1c1cccc([N+](=O)[O-])c1 (stereo not given),–,12.6 µM (active)
CN(C)CCCN1c2ccccc2Sc2ccc(Cl)cc21,–,8.91 µM (active)
CSc1ccc2c(c1)C(N1CCN(C)CC1)Cc1ccccc1S2 (stereo not given),–,12.6 µM (active)
C=Cc1c(C)c2cc3[nH]c(cc4nc(cc5nc(cc1[nH]2)C(C)=C5CCC(=O)O)C(CCC(=O)O)=C4C)c(C)c3C=C,-2.04% (inactive),–
CN(C)CCN(Cc1ccccc1)c1ccccn1,-22.9% (inactive),–
O=C(O)CN1C(=O)c2cccc3cccc(c23)C1=O,7.38% (inactive),–
COC(=O)C1=C(C)NC(C)=C(C(=O)OC)C1c1ccccc1[N+](=O)[O-],-17.4% (inactive),–
CC1=C(/C=C/C(C)=C/C=C/C(C)=C/C(=O)O)C(C)(C)CCC1,-5.96% (inactive),–
CCCCN(CCCC)CC(O)c1cc(Cl)cc2c1-c1ccc(Cl)cc1/C2=C/c1ccc(Cl)cc1 (stereo not given),–,0.0079 µM (active)
CC(=O)Oc1ccc(C2(c3ccc(OC(C)=O)cc3)C(=O)Nc3ccccc32)cc1,–,inactive
CNCCC(Oc1ccc(C(F)(F)F)cc1)c1ccccc1 (stereo not given),–,11.2 µM (active)
CN1CCN(C2Cc3ccccc3Sc3ccc(Cl)cc32)CC1 (stereo not given),–,12.6 µM (active)
Cc1c(O)cccc1C(=O)N[C@@H](CSc1ccccc1)[C@H](O)CN1C[C@H]2CCCC[C@H]2C[C@H]1C(=O)NC(C)(C)C,–,10 µM (active)
O=C1NC(=O)[C@@]2(CCOc3ccc(F)cc32)N1,5.69% (inactive),–

# System: W2
# Test: as above
# Details: P. falciparum in erythrocytes, SYBR Green DNA, 72 h; series mostly up to 28.7 µM; activity, negative = inhibition: at the top concentration
# Method in brief: as §1
SMILES,"activity, negative = inhibition",Potency
C[C@](N)(Cc1ccc(O)cc1)C(=O)O,5.72% (inactive),–
OCCN1CCN(CCCN2c3ccccc3Sc3ccc(Cl)cc32)CC1,–,3.22 µM (active)
CC(=O)c1ccc2c(c1)N(CCCN(C)C)c1ccccc1S2,–,1.02 µM (active)
CSc1ccc2c(c1)N(CCC1CCCCN1C)c1ccccc1S2 (stereo not given),–,6.75 µM (active)
NC(=O)N/N=C/c1ccc([N+](=O)[O-])o1,–,9.53 µM (active)
CCCn1cnc2c1c(=O)n(CCCCC(C)=O)c(=O)n2C,–,15.1 µM (active)
CCN(CC)CCNC(=O)c1c(C)[nH]c(/C=C2\C(=O)Nc3ccc(F)cc32)c1C,–,4.26 µM (active)
CNCCCC1c2ccccc2C=Cc2ccccc21,–,0.51 µM (active)
COCCOC(=O)C1=C(C)NC(C)=C(C(=O)OC/C=C/c2ccccc2)C1c1cccc([N+](=O)[O-])c1 (stereo not given),–,9.53 µM (active)
CN(C)CCCN1c2ccccc2Sc2ccc(Cl)cc21,–,1.07 µM (active)
CSc1ccc2c(c1)C(N1CCN(C)CC1)Cc1ccccc1S2 (stereo not given),–,5.36 µM (active)
C=Cc1c(C)c2cc3[nH]c(cc4nc(cc5nc(cc1[nH]2)C(C)=C5CCC(=O)O)C(CCC(=O)O)=C4C)c(C)c3C=C,7.72% (inactive),–
[Cl][In]([Cl])[Cl],–,7.57 µM (active)
C[C@]12C[C@H](O)[C@H]3[C@@H](CCC4=CC(=O)CC[C@@]43C)[C@@H]1CC[C@@H]2C(=O)CO,-29.1% (inactive),–
O=C(O)CN1C(=O)c2cccc3cccc(c23)C1=O,2.43% (inactive),–
COC(=O)C1=C(C)NC(C)=C(C(=O)OC)C1c1ccccc1[N+](=O)[O-],-23.2% (inactive),–
CC1=C(/C=C/C(C)=C/C=C/C(C)=C/C(=O)O)C(C)(C)CCC1,-11.5% (inactive),–
CC(=O)Oc1ccc(C2(c3ccc(OC(C)=O)cc3)C(=O)Nc3ccccc32)cc1,–,inactive
CN1CCCCC1CCN1c2ccccc2Sc2ccc(S(C)=O)cc21 (stereo not given),–,1.9 µM (active)
CNCCC(Oc1ccc(C(F)(F)F)cc1)c1ccccc1 (stereo not given),–,3.79 µM (active)
CN1CCN(C2Cc3ccccc3Sc3ccc(Cl)cc32)CC1 (stereo not given),–,3.79 µM (active)
Cc1c(O)cccc1C(=O)N[C@@H](CSc1ccccc1)[C@H](O)CN1C[C@H]2CCCC[C@H]2C[C@H]1C(=O)NC(C)(C)C,–,8.49 µM (active)
O=C1NC(=O)[C@@]2(CCOc3ccc(F)cc32)N1,0.601% (inactive),–

# System: CRL-7250
# Test: Cytotoxic Profiling of Annotated Libraries Using Quantitative High-Throughput Screening (AID 1296008); as to max response: % is scaled to controls: 0 for no effect and ±100 for the full control effect
# Details: Five cell lines viability, CellTiter-Glo ATP luminescence, 48-72 h; max response: hits give low values
# Method in brief: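 Cytotoxicity was measured as CellTiter-Glo ATP luminescence, read after 10 min at room temperature. Compound treatment of the cells lasted 48 or 72 hr at 37 degrees Celsius in a qHTS format.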
SMILES,Potency,max response,outcome
CC(C)c1c(C(=O)Nc2ccccc2)c(-c2ccccc2)c(-c2ccc(F)cc2)n1CC[C@@H](O)C[C@@H](O)CC(=O)O,6.68 µM (active) and 2.73 µM (active),–,–
NC(=O)N/N=C/c1ccc([N+](=O)[O-])o1,–,-6.15% (inactive),–
CCCn1cnc2c1c(=O)n(CCCCC(C)=O)c(=O)n2C,–,-5.12% (inactive),–
CCN(CC)CCSC(=O)C(c1ccccc1)c1ccccc1,–,-12.1% (inactive),–
CCN(CC)CCCC(C)Nc1c2ccc(Cl)cc2nc2ccc(OC)cc12 (stereo not given),16.8 µM (active),–,–
CC(CN(C)C)CN1c2ccccc2CCc2ccccc21 (stereo not given),–,–,inactive
CN(C)CCN(Cc1ccccc1)c1ccccn1,–,–,inactive
OCc1cc(C(O)CNCCCCCCOCCCCc2ccccc2)ccc1O (stereo not given),–,-15.6% (inactive),–
C[C@]12C[C@H](O)[C@H]3[C@@H](CCC4=CC(=O)CC[C@@]43C)[C@@H]1CC[C@@H]2C(=O)CO,–,3.36% (inactive),–
O=C(O)CN1C(=O)c2cccc3cccc(c23)C1=O,–,-6.05% (inactive),–
COC(=O)C1=C(C)NC(C)=C(C(=O)OC)C1c1ccccc1[N+](=O)[O-],–,-7.51% (inactive),–
CN1CCCCC1CCN1c2ccccc2Sc2ccc(S(C)=O)cc21 (stereo not given),–,–,inactive
CC1(C)Oc2ccc(C#N)cc2[C@@H](N2CCCC2=O)[C@@H]1O,–,–,inactive
CN1CCN(C2Cc3ccccc3Sc3ccc(Cl)cc32)CC1 (stereo not given),–,-15.1% (inactive),–
O=C1Nc2ccc(Cl)cc2[C@@](C#CC2CC2)(C(F)(F)F)O1,–,-9.32% (inactive) and 4.5% (inactive),–
